ATXN viability: Viability Counterscreen for Primary qHTS for Inhibitors of ATXN expression; Potency, µM (doses to about 56.7 µM), most hits filed as cytotoxic; AID 651635, 2014; S2 cells (HEK-293 line with an ATXN2-luciferase reporter) viability, CellTiter-Fluor protease fluorescence, 24 h; 400,000 compounds, 0.49% hits; note: nearly all actives have a fitted effect of over 40% in size
TGFb SMAD3 inh: qHTS for Inhibitors of TGF-b. HepG2 CAGA-GFP TGF-b/SMAD3 reporter, GFP fluorescence, 18 h; TGF-beta stimulated, 500 pg/mL final. Potency, µM (top dose mostly 46.1 µM), inactives show at the highest dose activity, negative = inhibition, usual class: inhibitors. 410,000 compounds, 1.2% hits; note: % is set by controls: 0 for no effect and ±100 for the full control effect; nearly all actives have a fitted effect of over 65% in size
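Smad-responsive CAGA-GFP expression was quantified in HEPG2 cells exposed to compounds and 500 pg/mL final TGF-beta for 18 h at 37 degrees C; unstimulated wells defined full inhibition.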
TDP1 cell CPT: qHTS for Inhibitors of human tyrosyl-DNA phosphodiesterase 1 (TDP1): qHTS in cells in presence of CPT; chicken DT40 Tdp1-/-;hTDP1 cells + 20 nM CPT, ATP luminescence, 48 h; Potency, µM (doses to about 46.2 µM), without a hit: at the highest dose activity change, negative = growth inhibition, hits mostly inhibitors; 420,000 compounds, 12% hits; note: % is set by controls: 0 for no effect and ±100 for the full control effect; nearly all actives have a fitted effect of over 55% in size
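Cell growth measured by CellTiter-Glo luminescence after a minimum 48 h, 37 C compound exposure with 20 nM CPT in Tdp1-knockout DT40 cells stably expressing hTDP1, seeded 400/well; qHTS titration format.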
DT40 TDP1 no CPT: qHTS for Inhibitors of human tyrosyl-DNA phosphodiesterase 1 (TDP1): qHTS in cells in absence of CPT | DT40 Tdp1-/- hTDP1 cells, no CPT, ATP luminescence, 48 h | Potency, µM (series often up to 46.2 µM), without a hit: at the highest dose activity change, negative = growth inhibition, hits mostly inhibitors | 420,000 compounds, 15% hits; note: % is set by controls: 0 for no effect and ±100 for the full control effect; nearly all actives have a fitted effect of over 55% in size
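Camptothecin absent (DMSO only). Human TDP1-complemented DT40 knockout cells, 400 cells/well, 37 °C for minimum 48 hr; ATP measured via CellTiter-Glo, 30 min dark incubation, luminescence.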
HepG2 tox: qHTS for Inhibitors of TGF-b: Cytotox Counterscreen; HepG2 CAGA-GFP viability, ATP luminescence, 18 h; Potency, µM (doses to about 46.1 µM), for the others: at the top dose activity change, negative = cytotoxicity, actives largely listed as cytotoxic; 410,000 compounds, 0.76% hits
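HepG2 CAGA-GFP cells (1000/well, DMEM with 1% FBS) received compound, then TGF-beta at 500 pg/mL final, and were incubated 18 hours at 37 degrees C. Viability was read by CellTiter-Glo luminescence. Media-only wells were set as complete cell-killing and DMSO as no toxicity.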
ATXN2 expr inh: Primary qHTS for Inhibitors of ATXN expression | HEK-293 ATXN2-luciferase reporter, luminescence, 24 h | Potency, µM (doses to about 57 µM), for the others: top-dose activity change, negative = inhibition, actives largely listed as inhibitors | 360,000 compounds, 0.72% hits | AID 1745845, 2022; note: % is set by controls: 0 for no effect and ±100 for the full control effect; nearly all actives have a fitted effect of over 55% in size
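qHTS (up to 57 uM final) was run with 24 h compound exposure of reporter cells at 37 °C. Each well was multiplexed: SteadyGlo luminescence measured ATXN2-luciferase expression after a fluorogenic Gly-Phe-AFC viability readout (25 uM final).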
The depositor's hits bear a star; i = inactive; ? = inconclusive; / = no result given; ! = not confirmed by another sample. Hits are enriched below; roughly 17% of the tested compounds scored in any of these assays. Calls come from the whole dose curve; as a rule, active = well fitted curve in the direction sought with a large enough effect; inconclusive = small, poorly fitted or top-dose-only effect, or another doubt; inactive = no such curve, though single readings can be large; an effect the other way counts as inactive or inconclusive. Potency is the fitted concentration of half-maximal effect.

SMILES	ATXN viability	TGFb SMAD3 inh	TDP1 cell CPT	DT40 TDP1 no CPT	HepG2 tox	ATXN2 expr inh
CC(CC(C)(C)N1CC1)=NNC(=O)Nc1cccc2ccccc12	?	0.4%	3.66µM*	2.91µM*	-5.2%	?
CCN1C(=O)c2ccccc2Sc2ccc(NC(=O)c3ccc(C)c(F)c3)cc21	i	-20.6%	?	?	-2.1%	-3.2%
Cc1nc2ccccc2c(=O)n1-c1ccc(F)cc1F	?	36.7%	-4.8%	-20.9%	16.9%	10.2%
C[C@H](CN1CCOCC1)C(C(=O)N1CCCC1)(c1ccccc1)c1ccccc1	?	/	?	41.8µM*	/	?
CC(=O)O[C@H]1C[C@@H]2OC3C=C(C)CCC3(C)[C@@]1(C)[C@@]21CO1 (some centres not stated)	?	1.26µM*	0.581µM*	1.03µM*	2.1%	?
COc1ccc(C(CC(=O)c2ccc3c(c2)OCO3)c2c(O)c3ccccc3oc2=O)cc1OC (configuration not stated)	i	-15.8%	-18.6%	23.1µM*	-18.5%	/
CN(C)c1ccc(C=C2C(=O)NC(=O)NC2=O)cc1	i	-4.8%	-16.0%	-6.1%	-5.2%	-28.4%
COc1cc2c(cc1OC)CN(c1ccc([N+](=O)[O-])c(C(F)(F)F)c1)CC2	i	-26.1%	16.4µM*	20.6µM*	-31.0%	-38.8%
CC1(C)COC(Nc2ccc(Cl)cc2)=N1	i	4.9%	-15.8%	-21.3%	5.1%	4.1%
Cc1cccc(Cn2cccc(C(=O)Nc3ccc(F)cc3F)c2=O)c1	i	-0.9%	-26.1%	?	-1.5%	-11.0%
Cc1c(P(=S)(c2ccccc2)c2ccccc2)[n+]2ccccc2n1C	i	-5.8%	5.8µM*	4.11µM*	0.3%	-3.1%
COc1cc2[nH]c(=O)n(Cc3ccc(C(=O)N4CCN(c5ccc(Cl)cc5)CC4)cc3)c(=O)c2cc1OC	i	?	3.26µM*	2.91µM*	-8.4%	-10.7%
CCC(C)n1c(C)cc(C(N)=O)c1C (configuration not stated)	i	-18.0%	-3.7%	-15.4%	-12.3%	1.4%
Oc1ccccc1-c1ccccc1	i	/	0.1%	-10.0%	/	-3.3%
Cc1ccc2c(=O)n(-c3cccc(Cl)c3)c(=O)[nH]c2c1	/	?	?	?	-3.6%	/
CCN(CC)c1ccc(C=C2C(=O)NC(=S)NC2=O)cc1	?	17.8µM*	?	14.6µM*	15.8µM*	/
c1ccc(OCC2CO2)cc1 (configuration not stated)	i	4.4%	-11.1%	-0.5%	0.3%	-4.1%
CN1CC[C@@]2(C)c3cc(O)ccc3N(C)[C@@H]12	14.1µM*	?	5.8µM*	7.31µM*	17.8µM*!	-22.3%
CCCCOc1ccc(Cn2c(=O)oc3ccccc32)cc1	i	3.7%	?	?	-0.3%	-7.1%
COC(=O)c1c(N)n(Cc2ccc(OC)cc2)c2nc3ccccc3nc12	i	-4.9%	?	16.4µM*	0.2%	3.3%
CC(=O)O[C@H]1C(=O)[C@@]2(C)C([C@H](OC(=O)c3ccccc3)[C@]3(O)C[C@H](OC(=O)[C@H](O)[C@@H](NC(=O)Cc4ccccc4)c4ccccc4)C(C)=C1C3(C)C)[C@]1(OC(C)=O)CO[C@@H]1C[C@@H]2O (some centres not stated)	?	?	0.184µM*	0.184µM*	-19.5%	0.0%

High-throughput results (PubChem BioAssay)
